# Source: PubChem BioAssay (EPA / NIEHS)
# Values joined by “and” are separate entries in the source; they are usually repeats but may differ in a detail not shown here. Equal entries are not always repeated. Active and inactive are the calls of the source. The calls were made as follows: active = hit-call score of the fitted dose curve at least 0.9, where 1 is the maximum; inactive = score below 0.9.
# Assay: CCTE_Padilla_ZF_144hpf_TERATOSCORE: (Legacy) CCTE's 144 Hour Post-fertilization zebrafish Assay Teratoscore, Padilla Lab (AID 2283679);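 as to AC50: teratogenicity score from eye scoring of death hatching and malformations at 144 hpf; higher score means more developmental defects relative to DMSO baseline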
# From the text: CCTE_Padilla_ZF_144hpf is a whole embryo, multiplexed assay. Zebrafish embryos were exposed to chemicals starting 6 hr post-fertilization for 5 days in 96-well plates. Developing larvae were examined microscopically daily for malformation and mortality.CCTE_Padilla_ZF_144hpf_TERATOSCORE is one of one assay component(s) measured or calculated from the CCTE_Padilla_ZF_144hpf assay. It is designed to make measurements of developmental malformations and mortality as detected with brightfield microscopy.Data from the assay component CCTE_Padilla_ZF_144hpf_TERATOSCORE was analyzed into 1 assay endpoint. This assay endpoint, CCTE_Padilla_ZF_144hpf_TERATOSCORE, was analyzed in the positive analysis fitting direction relative to DMSO as the negative control and baseline of activity. Using a type of morphological reporter, gain-of-signal activity can be used to understand changes in developmental defect as they relate to the whole embryo. To generalize the intended target to other relatable targets, this assay endpoint is annotated to the malformation intended target family, where the subfamily is total.
# Zebrafish husbandry: Wild type adult zebrafish (Danio rerio; undefined outbred stock obtained from Aquatic Research Organisms, Hampton, NH, 03842) were housed in an AAALAC-approved animal facility at 28C with a 14:10 h light: dark cycle (lights on at 08:30 h). Adult fish (2-3 females per male; density = 15-20 adults per tank) were kept in one of several 9-liter (L) flow-through colony tanks (Aquaneering Inc., San Diego, CA). All adults in a colony tank were placed in a 2 L (static) breeding tank (Aquatic Habitats, Apopka, FL) one hour prior to light onset. Typically, adults from two to three colony tanks were mated on the same day. Two hours after light onset the adults were returned to the colony tank. All embryos were gathered from each breeder tank, pooled, and placed in a 28C water bath for 2 h, followed by two washes with 0.06% bleach (v/v) in 10% Hanks' Balanced Salt Solution (13.7 mM NaCl 0.54 mM KCl, 25 uM Na2HPO4, 130 uM CaCl2 100 um MgSO4 and 420 um NaHCO3,), hereafter referred to as Hanks' solution, for 5 min in order to remove any residual bacteria or fungi. Immediately following washing, the embryos were examined, and healthy embryos were separated from dead or unfertilized eggs and moved into fresh Hanks'. Single Concentration Study: The chemicals were arrayed on a 96-well stock plate, 80 chemicals per plate, 20 mM concentration of each, with 16 DMSO (vehicle) controls. The embryos were exposed to the chemicals (80 Mfinal concentration, renewed daily) by immersion from 0 dpf until 5 dpf. Eighty micromolar was chosen as the highest concentration for two reasons (1) because the stock solutions were prepared at 20 mM in 100% DMSO. On 6 dpf, each embryo/larva was assessed for viability, hatching status and malformations. There were 4 embryos per concentration per chemical (each embryo on a separate microtiter plate). […] Chemical exposures: Zebrafish embryos were exposed in 96-well plates. Briefly, on day 0, approximately 6-8 h after fertilization, zebrafish embryos (with chorions) were placed 1 embryo per well in Millipore Multiscreen Nylon mesh plates (catalog number MANMN4050, Millipore Corp, Bedford, MA) and exposed to nominal concentrations of the chemicals. In each well, 1 ul of the chemical in DMSO from the stock plate was diluted with 250 ul of 10% Hanks' solution; the final DMSO concentration was 0.4% (v/v) in all wells; vehicle controls receives DMSO only. Each plate was sealed with a non-adhesive material (Type A, BioRad, Hercules, CA), covered with a lid, and wrapped in Parafilm to minimize evaporation. All embryos and larvae were kept in a 26C incubator with a 14:10 h light-dark cycle (with lights on at 08:30 h and off at 22:30 h). […]
Structure (SMILES),AC50,outcome
Nc1ccc(Nc2ccccc2)cc1,10.1 µM (active),–
Cn1c(=O)cc(Oc2ccc(F)cc2F)c2cnc(NCC(C)(C)O)nc21,–,inactive
COc1ccc(/C=C/S(=O)(=O)NC(=O)c2ccc(C)cc2Cl)cc1,–,inactive
COC(=O)CC(=O)OC,–,inactive
CCC(C)(C)C(=O)O[C@H]1C[C@@H](C)C=C2C=C[C@H](C)[C@H](CC[C@@H]3C[C@@H](O)CC(=O)O3)[C@H]21,115 nM (active) and 2.58 nM (active) and 7.92 nM (active),–
CCCN(C1CCN(C(=O)C2CCNCC2)CC1)[C@@H]1CCc2ccc(OC)cc2C1,–,inactive
CC1(C)C(=O)N(Br)C(=O)N1Br,–,inactive
CC(C)CCCCCCCOC(=O)CCCCC(=O)OCCCCCCCC(C)C,–,inactive
CCCCCCc1ccc(O)cc1O,14.9 µM (active),–
CN(C)c1ccc(Cc2ccc(N(C)C)cc2)cc1,25.2 µM (active),–
COCCOCCOCCOC,–,inactive
O=P(OC(CCl)CCl)(OC(CCl)CCl)OC(CCl)CCl,14.3 µM (active),–
COc1ccc2sc(C(=O)Nc3nnn[nH]3)c(OC(C)C)c2c1,34.4 µM (active),–
CC/C(=C\C(=N/O)C(N)=O)C(C)[N+](=O)[O-] (stereo not given),–,inactive
C=CCCCCCCCCC(=O)O,60.1 µM (active),–
O=C(O)c1cccc(N(Cc2cccnc2)c2ccc(OC(F)F)c(OC(F)F)c2)c1,26.5 µM (active),–
O=C(O)c1cccc(Oc2ccccc2)c1,65.2 µM (active),–
Fc1ccccc1[C@@H](F)COC1CCC(Nc2ncnc3[nH]ncc23)CC1 (stereo not given in full),13.8 µM (active),–
CCCCCCCCCCCCc1ccccc1,–,inactive
CC[C@H](C)C(=O)O[C@H]1C[C@@H](C)C=C2C=C[C@H](C)[C@H](CC[C@@H]3C[C@@H](O)CC(=O)O3)[C@H]21,7.47 nM (active) and 5.89 nM (active) and 5.45 nM (active),–

Structure (SMILES),AC50,outcome
Clc1nc(Cl)c(Cl)c(Cl)c1Cl,8.13 µM (active),–
O=C(CCCCCCCCc1cccnc1)N1CCC(C=C(c2ccccc2)c2ccccc2)CC1,14.2 µM (active),–
CCc1cc(SCc2sc(-c3ccc(C(F)(F)F)cc3)nc2CN2CCN(c3ccc(OC)cc3)CC2)ccc1OCC(=O)O,5.47 µM (active),–
O=C(NS(=O)(=O)/C=C/c1ccccc1)c1ccc(F)cc1Cl,–,inactive
CCCCC(CC)COC(=O)CCCCCCCCC(=O)OCC(CC)CCCC (stereo not given),–,inactive
On1ccccc1=S,27.7 µM (active),–
CCOC(=O)COc1ccc2c(c1)CC(NCC(O)c1cccc(Cl)c1)CC2 (stereo not given),6.13 µM (active),–
COc1ccc(-n2nc(C(F)F)cc2-c2ccc(S(C)=O)cc2)cc1 (stereo not given),88.9 µM (active),–
CC(C)CCO,–,inactive
Cc1ccc(N)cc1O,–,inactive
Cc1c(-c2cccnc2)c2ccccc2n1CCCCC(=O)O,58.5 µM (active),–
Cc1[nH]cnc1C[C@H]1CCc2c(C)c3ccccc3n2C1=O,13.8 µM (active),–
CC(=O)OCCC(C)C,–,inactive
CCOc1cccc(-n2cc(C(=O)N3CCN(c4cc(C(=O)O)c5ccccc5c4)CC3)nc2-c2ccc(C)cc2)c1,16.6 µM (active),–
Nc1nc2ncc(CNc3ccc(C(=O)N[C@@H](CCC(=O)O)C(=O)O)cc3)nc2c(=O)[nH]1,–,inactive
Oc1ccc2c(c1)-c1ccccc1C2,32.9 µM (active),–
COc1cccc(-c2ccc(/C=C\CN3CCCCCC3)cc2Cl)c1,2.73 µM (active),–
CC(C)c1cccc(C(C)C)c1N1C(=O)c2ccc(O)cc2C1=O,4.71 µM (active),–
CC(C)=CCC/C(C)=C/CO,15.4 µM (active),–
O=C(OC[C@H]1O[C@@H](OC(=O)c2cc(O)c(O)c(OC(=O)c3cc(O)c(O)c(O)c3)c2)[C@H](OC(=O)c2cc(O)c(O)c(OC(=O)c3cc(O)c(O)c(O)c3)c2)[C@@H](OC(=O)c2cc(O)c(O)c(OC(=O)c3cc(O)c(O)c(O)c3)c2)[C@@H]1OC(=O)c1cc(O)c(O)c(OC(=O)c2cc(O)c(O)c(O)c2)c1)c1cc(O)c(O)c(OC(=O)c2cc(O)c(O)c(O)c2)c1,4.71 µM (active),–
